# Screening results (PubChem BioAssay)
# A selection: hits, their analogues and other compounds. The true share with any hit is near 3.3%.
# UHRF1 binding: human UHRF1 methylated DNA binding inhibitors; inhibition, % at 4.4 µM; Q96T88; actives 0.75% (n = 370,000); UHRF1 binding to methylated oligo, TR-FRET; in the data active = inhibition above about 21%;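 note: UHRF1 SRA domain binding a hemimethylated CpG hairpin DNA probe; 0% = median of test compound wells and 100% = reference inhibitor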
# PfGluPho inh: PfG6PD (Plasmodium falciparum) enzyme inhibition. PfGluPho enzyme, NADPH resazurin-diaphorase fluorescence. inhibition, % at 20 µM. actives 0.78% (n = 350,000). AID 504690;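 active = inhibition reaching at least a set limit at 20 µM in the primary screen, cut at about 59% in these data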;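 note: 0% = DMSO wells with substrate and 100% = DMSO wells lacking glucose-6-phosphate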
# PRMT1 inh: inhibitors of human PRMT1; Q99873; recombinant PRMT1, activity-based probe fluorescence polarization; inhibition, % at 2.79 µM; actives 1.3% (n = 370,000);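 active = inhibition above about 21% made by adding two undisclosed values, limit read from the data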
# M18AAP inhibitor: blocks P. falciparum M18 aspartyl aminopeptidase; inhibition, % at 7.35 µM; recombinant PfM18AAP, H-Glu-NHMec fluorogenic cleavage; actives 1.2% (n = 290,000);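 active = inhibition above the campaign mean inhibition over all tested compounds plus 3 SD, cut at about 28% in these data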;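 note: 0% = plate median of test compound wells and 100% = 2 mM ZnCl2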
# MBD2 DNA inh: inhibitors of human MBD2 binding to methylated oligonucleotide. TR-FRET. AID 686964. actives 0.31% (n = 370,000). inhibition, % at 4.4 µM. Q9UBB5; in the data active = inhibition above about 13%
# PRMT1 confirm: confirmation of human PRMT1 inhibitors; shares compounds with PRMT1 inh; recombinant His-PRMT1, activity-based probe fluorescence polarization; inhibition, % at 2.79 µM; actives 42% (n = 3,300); AID 687036;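 active = mean inhibition across replicates above the hit cutoff derived for the earlier primary screen, cut at about 22% in these data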
# * hit, by the source's call; . = not tested or not shown.
SMILES,UHRF1 binding,PfGluPho inh,PRMT1 inh,M18AAP inhibitor,MBD2 DNA inh,PRMT1 confirm
CC/C(=C/c1sc2ccc(C)cc2[n+]1CCO)SC,2,25,52*,22,-3,17
CN(C)CCCOc1ccc2c(c1)Sc1ccccc1CC2=O,-2,23,4,1,-3,.
CN(CCC#N)c1ccc(/C=C(\C#N)c2ccccn2)cc1,-336,16,194*,6,-81,0
NC(CO)C(=O)NNCc1ccc(O)c(O)c1O (stereo not drawn),11,55,30*,29*,7,41*
CCOC(=O)[C@@]12CCCC3=C1N(CCC3)C(=O)[C@H]2CC(=O)N1CCN(C(=O)C2CC2)CC1,-2,.,1,.,-4,.
O=C(CSC1=NCCS1)NC(NC(=O)CSC1=NCCS1)c1ccccc1,2,-7,26*,6,2,11
CC(=O)c1cc(NC(=O)c2ccc(C)cc2)c(=O)oc1C,2,2,33*,-2,4,-6
Cc1cccc(C(=O)NNC(=O)c2ccc(-c3ccccc3)cc2)c1,2,-11,-1,-14,5,.
Nc1ccc(Nc2ccccc2)c(S(=O)(=O)O)c1,20,-6,37*,11,2,13
O=C(NC(=S)N1CCCCC1CO)c1cccs1 (stereo not drawn),5,7,33*,.,0,13
CC(C)N1C(=O)S/C(=C\c2ccc(-c3ccc(Cl)c(C(=O)O)c3)o2)C1=O,37*,16,52*,5,0,8
Cc1sc(Cc2nc(O)cs2)nc1-c1ccccc1,1,-9,58*,1,6,14
COc1cccc(NS(=O)(=O)c2ccc3c(c2)C2C=CCC2C(c2ccc(C(=O)O)cc2)N3)c1 (stereo not drawn),8,32,42*,22,1,30*
Cc1cc(N)c(NC2=CC(=O)CC(C)(C)C2)cc1C,-8,2,27*,4,-1,-1
COc1ccc(OC)c(NC(=O)O[C@@H]2CC[C@@]34CCCN3C(=O)CCC[C@H]4C2)c1,0,.,1,.,4,.
O=C1C=CC(=O)N1c1ccccc1N1C(=O)C=CC1=O,0,114*,93*,.,3,90*
Cc1cc(Br)cn2c(Cc3cccc(Cl)c3)c(-c3ccco3)nc12,15,.,44*,.,3,18
Cc1ccccc1N(C)C(=O)CN1CCN(c2nc(-c3ccccc3)cs2)CC1,-1,.,2,.,1,.
O=[N+]([O-])c1cc(/C=N\Nc2ccccn2)ccc1Cl,0,0,-3,-10,-4,.
Cn1c(SCC(=O)c2ccccc2)nnc1-c1ccco1,-2,-1,0,-6,-5,.
COc1ccc(OC)c2cc3ccccc3cc12,-12,5,29*,.,-9,70*
COc1ccc(CNC(=O)Cn2ncn3cccc3c2=O)cc1,9,.,1,2,0,.
COc1cc(NC(=O)c2cc([N+](=O)[O-])ccc2NC(=O)CNCc2ccccn2)cc(OC)c1,-2,2,3,14,0,.
CC(COc1ccc(Br)cc1)CN1CCC(C(O)(c2ccccc2)c2ccccc2)CC1 (stereo not drawn),0,.,-3,.,-1,.
Cc1ccc(Cc2c(-c3ccco3)nc3c(C)cc(Br)cn23)cc1,21*,.,33*,.,1,18
SMILES,UHRF1 binding,PfGluPho inh,PRMT1 inh,M18AAP inhibitor,MBD2 DNA inh,PRMT1 confirm
O=C(NC(=S)Nc1ccc([N+](=O)[O-])cc1O)C1CCCCC1,-1,-21,3,19,-7,.
Nc1c(C(=O)Nc2ccc(F)cc2)sc2nc(-c3ccco3)ccc12,-1,39,44*,15,-6,30*
O=C(COC(=O)Cc1cccs1)NCC(=O)Nc1ccc(F)cc1,0,12,1,.,-2,.
O=C(Nc1ccc(Cl)cc1Cl)c1ccc2c(c1)OCCO2,5,15,-1,.,3,.
COC(=O)[C@H]1C[C@@]2(N3CCCC3)c3ccccc3N[C@H]2N1S(=O)(=O)c1ccc([N+](=O)[O-])cc1,-1,.,1,.,2,.
c1ccc2c(CNc3ccc(CNc4ncn[nH]4)cc3)cccc2c1,-1,15,-5,17,-2,.
CC(C)(C)OC(=O)NCCCCCNC(=O)c1nc[nH]c1C(=O)NCCCCCNC(=O)OC(C)(C)C,-3,7,-1,.,-4,.
Oc1ccc(CNc2ccccc2Br)c2cccnc12,-4,.,32*,.,1,19
O=C(O)Cc1c[nH]c2ccc(O)cc12,-4,1,27*,.,-3,1
CCCCCCCC1=NN(c2ccc(S(=O)(=O)O)cc2)C(=O)C1N=O (stereo not drawn),2,-43,-3,.,1,.
CCOC(=O)c1c(/N=C/c2cc([N+](=O)[O-])ccc2O)sc(C)c1C,-8,-9,29*,26,-9,-2
COc1ccc(Nc2cc(C)c3cc([N+](=O)[O-])ccc3n2)cc1,-3,45,-1,-12,-3,.
CC(C)c1ccc(N2C(=O)CC(Sc3ncn[nH]3)C2=O)cc1 (stereo not drawn),4,-25,61*,-26,0,64*
COC(=O)[C@@H](N[C@H](/C=C/c1ccccc1)[C@@H](O)Cc1ccccc1)C(C)C,1,.,-5,.,-1,.
CCCCCCC(=O)N(O)C1CC(=O)N(c2ccc(Br)cc2)C1=O (stereo not drawn),-1,7,42*,6,1,73*
O=C(CC1CC2CCC1C2)NCCc1ccc(Cl)cc1 (stereo not drawn),3,-1,-1,7,-2,.
O=c1[nH]c(-c2ccccn2)nc2sc(-c3ccccc3)cc12,3,39,33*,5,-2,-5
CCN(C(=O)CSc1nnc(-c2cccc(Cl)c2)n1N)c1c(N)n(Cc2ccccc2)c(=O)[nH]c1=O,-1,1,32*,.,1,38*
S=C1SCN(Cc2ccccn2)CN1Cc1ccco1,-4,14,30*,10,0,13
Cc1ccc(CNC(=O)c2ccc(NC(=O)CCS(=O)(=O)c3cccs3)cc2)cc1,-1,-3,35*,6,5,2
COc1ccc(-c2cn3ccccc3n2)cc1,0,30,17,0,3,.
COc1ccc(-c2nc3ccccc3c(=O)n2Cc2ccccc2)cc1COc1ccc(NC(C)=O)cc1,12,.,4,.,8,.
CCN1CCSc2ccc(C(=O)NCc3ccccc3F)cc21,-1,49,52*,7,-4,4
COc1ccccc1CNC(=O)COC(=O)c1cccc(S(=O)(=O)N2CCCCC2)c1,0,-17,3,2,3,.
